# From PubChem BioAssay
# Activity calls are given as the source filed them.
# Experiments:
# Albumin (Bos taurus) = Albumin (Bos taurus) (UniProt P02769); test: bovine serum albumin binders on microarray, profiling panel, artefact control for SMM control protein annotation, biochemical, small-molecule microarray, Alexa647 label, 635/667 nm fluorescence (AID 1118); details: BSA-A647 binding, fluorescence 635 nm, higher = more signal;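 note: score merges 667 nm emission intensity and signal-to-noise per printed compound spot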
# Albumin (Bos taurus), sequence (P02769 whole entry, looked up): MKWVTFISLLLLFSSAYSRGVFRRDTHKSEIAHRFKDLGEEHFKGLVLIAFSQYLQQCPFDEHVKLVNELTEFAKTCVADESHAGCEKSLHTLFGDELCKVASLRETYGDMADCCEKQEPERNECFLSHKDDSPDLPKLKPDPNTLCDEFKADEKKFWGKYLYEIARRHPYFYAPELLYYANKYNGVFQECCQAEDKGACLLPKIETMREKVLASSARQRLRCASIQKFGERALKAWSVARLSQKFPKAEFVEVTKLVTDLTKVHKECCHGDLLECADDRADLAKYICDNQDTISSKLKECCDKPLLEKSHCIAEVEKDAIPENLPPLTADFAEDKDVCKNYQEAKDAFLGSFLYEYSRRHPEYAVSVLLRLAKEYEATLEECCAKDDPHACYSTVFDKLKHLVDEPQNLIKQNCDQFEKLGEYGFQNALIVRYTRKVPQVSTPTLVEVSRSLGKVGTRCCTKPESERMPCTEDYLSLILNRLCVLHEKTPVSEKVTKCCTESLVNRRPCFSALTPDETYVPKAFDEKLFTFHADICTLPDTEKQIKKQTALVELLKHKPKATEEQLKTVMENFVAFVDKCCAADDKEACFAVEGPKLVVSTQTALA
# [1] = small-molecule microarray binders of probe aXIP, primary screen, biochemical, NeuroSMM set, 635/667 nm fluorescence (AID 1119); details: higher = more signal, called active from +8 up or from −8 down;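 note: probe is the protein aXip251-270 applied at 1 µg/mL to compound-printed slides; binding of probe to printed compounds measured as 667 nm fluorescence plus signal to noise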
# [2] = small-molecule binders of probe aNOTCH3, primary screen, biochemical, small-molecule microarray, 635/667 nm fluorescence (AID 1120); details: higher = more signal;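 note: probe is a biotin-tagged antibody raised against NOTCH3 rather than NOTCH3 protein; score merges spot fluorescence near 667 nm with spot signal to noise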
# [3] = small-molecule binders of probe aNOTCH2, primary screen, biochemical, small-molecule microarray, 635/667 nm fluorescence (AID 1121); details: higher = more signal;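 note: score merges feature fluorescence read at 667 nm with its signal to noise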
# [4] = molecular target: Carbonic anhydrase 2 (Homo sapiens) (UniProt P00918); test: CAII small-molecule binders, profiling panel, biochemical, small-molecule microarray, Alexa647-labelled CAII (AID 1122); details: CAII-A647 binding fluorescence, higher = more signal
# [5] = COS7 lysate on small-molecule microarray, probe aHis, 635 nm (AID 1123); details: COS7 cell lysate, fluorescence, higher = more signal;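 note: z-score combines 667nm fluorescence intensity with signal-to-noise per printed compound spot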
# [6] = compound binding in COS7 lysate, probe aLAP1, primary screen, cell lysate, small-molecule microarray (AID 1124); details: probe aLAP1, fluorescence, higher = more signal;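 note: lysate comes from COS7 cells expressing LAP1 and is applied at 0.3 µg/mL; score merges spot fluorescence near 667 nm with signal-to-noise over triplicate slides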
# Sam68 (KHDRBS1) = test: Sam68 small-molecule binders, primary screen, biochemical, small-molecule microarray, 635 nm fluorescence (AID 1125); details: small-molecule microarray binding, higher = more signal;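 note: score merges 667 nm channel intensity with signal to noise over triplicate slides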
# [7] = test system: Chordin-like protein 2 (CHRDL2); test: CHRDL2 small-molecule binders, primary screen, biochemical, small-molecule microarray, 635 nm fluorescence (AID 1126); details: small-molecule microarray binding, fluorescence 635 nm; higher = more signal;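 note: printed compound slides probed with Chrdl2 protein at 4 µg/mL for 1 h at 4 C; score merges 667 nm emission intensity with signal to noise over three replicate slides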
# [8] = molecular target: Concanavalin-A (Canavalia ensiformis) (UniProt P02866); test: ConA small-molecule binders, primary screen, artefact control for SMM control protein annotation, biochemical, small-molecule microarray, Alexa647 label, 635 nm (AID 1127); details: ConA-A647 binding fluorescence, higher = more signal;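 note: z combines 667 nm emission intensity with signal-to-noise across three replicate slides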
# Concanavalin-A (Canavalia ensiformis), sequence (P02866 whole entry, looked up): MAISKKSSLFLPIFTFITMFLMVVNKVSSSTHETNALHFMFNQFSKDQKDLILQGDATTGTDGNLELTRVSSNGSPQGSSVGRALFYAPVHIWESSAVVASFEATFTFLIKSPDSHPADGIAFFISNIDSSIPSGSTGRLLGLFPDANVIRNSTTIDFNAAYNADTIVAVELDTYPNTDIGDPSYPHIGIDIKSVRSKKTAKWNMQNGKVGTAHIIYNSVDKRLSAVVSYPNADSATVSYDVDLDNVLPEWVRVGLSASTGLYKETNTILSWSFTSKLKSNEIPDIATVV
SMILES,composite z-score (Albumin (Bos taurus)),composite Z-score [1],composite z-score [2],composite z-score [3],composite z-score [4],composite z-score [5],composite z-score [6],composite z-score (Sam68 (KHDRBS1)),composite z-score [7],composite z-score [8]
COC(=O)[C@@]1(Cc2ccc(F)cc2)[C@H]2c3cc(C(=O)N(C)C)n(CCc4ccc(OC)c(Br)c4)c3C[C@H]2CN1C(=O)c1ccccc1,0.939,0.562 (inactive),0.613,0.363,0.487,1.44,0.0915,-0.111,-0.66,0.793
O=C1OCCC/C=C\[C@H]2OC34C=CCN(c5ccc6ccccc6c5)C(=O)[C@H]3N(CCO)C(=O)[C@@H]4C12 (stereo not given in full),-1.75,0.278 (inactive),-0.355,-0.213,0.959,-0.237,1.48,-0.359,-2.13,-1.39
CCOC(=O)C[C@H]1[C@H](OC(=O)c2cc3ccccc3oc2=O)[C@@H](NC(=O)c2ccccc2)c2cc(OCCCO)ccc2N1C(=O)c1ccccc1,-0.122,0.0916 (inactive),-0.0199,-0.147,-0.129,0.236,-0.155,0.64,0.498,0.535
COc1ccc([Si](C)(C)[C@@H]2[C@@H](CC(=O)N(CCO)Cc3ccccc3)O[C@]3(C(=O)N(Cc4cccc(N5CCCCC5=O)c4)c4ccccc43)[C@H]2C)cc1,0.11,0.42 (inactive),-0.22,-0.131,0.52,1.86,-0.104,0.646,0.905,1.03
NC(=O)NCC#Cc1ccc2c(c1)[C@]1(C(=O)N2)[C@H](C(=O)N2CCN(c3ncccn3)CC2)[C@H]2C(=O)O[C@H](c3ccccc3)[C@H](c3ccccc3)N2[C@@H]1c1ccc(O)cc1,0.151,0.953 (inactive),0.856,-0.0149,0.304,0.817,0.102,1.2,0.864,0.721
CC(C)N1C(=O)c2ccccc2[C@@H](C(=O)NCCN2CCOCC2)[C@@H]1c1ccc(CO)cc1,0.466,1.62 (inactive),-0.313,-0.155,0.786,-0.735,-0.523,-1.21,-1.51,-0.538
C=CCNC(=O)[C@@H]1[C@H]2C(=O)O[C@H](c3ccccc3)[C@H](c3ccccc3)N2[C@H](c2ccc(O)cc2)[C@@]12C(=O)N(C(=O)OCCOC)c1ccc(C#CC3=CCCCC3)cc12,0.179,0.683 (inactive),0.138,-0.14,0.32,1.57,0.354,1.28,0.673,0.737
O=C1O[C@@H](c2ccccc2)[C@@H](c2ccccc2)N2[C@@H](c3ccc(OCCO)cc3)[C@]3(C(=O)Nc4ccc(C#CC5=CCCCC5)cc43)[C@@H](C(=O)NC[C@H](O)c3ccccc3)[C@H]12,-0.948,-0.176 (inactive),1.03,0.338,0.117,1.57,0.109,1.3,1.16,1.17
C=CCNC(=O)[C@@H]1[C@H]2C(=O)O[C@H](c3ccccc3)[C@H](c3ccccc3)N2[C@H](c2ccccc2OCCO)[C@@]12C(=O)Nc1ccc(C#CCCO)cc12,-0.162,-0.433 (inactive),-0.0302,-0.147,0.675,0.71,0.452,0.826,1.13,1.15
CC(C)C(O)C1C=CC2C(=O)N(c3ccccc3)C(=O)C2N1Nc1ccccc1 (stereo not given),0.938,-0.221 (inactive),0.228,-0.131,0.698,3.02,0.281,1.31,-0.235,0.966
C[N+](C)(C)CCCCCCNC(=O)[C@@H]1C[C@@H]2C(=O)N3CCC[C@H]3C(=O)N2[C@@H]1c1ccc(O)cc1,-0.245,0.05 (inactive),0.0591,-0.118,0.684,1.47,0.326,0.904,1.41,0.818
[N-]=[N+]=NCc1ccccc1C[C@@]1(C(N)=O)N=C(c2ccc(OCCCO)cc2)O[C@@H]1c1ccccc1,1.09,0.294 (inactive),0.0762,0.0341,0.693,2.83,0.368,1.3,-1.38,0.341
Cc1ccc(S[C@]2(C(=O)NCC(F)(F)F)CC(=O)N(Cc3cc(C(F)(F)F)cc(C(F)(F)F)c3)[C@@H]2c2ccc(CO)cc2I)cc1,0.803,0.439 (inactive),-0.291,-0.164,0.14,0.869,-0.0008,-1.47,-1.54,-0.41
COCCOC(=O)N1C(=O)[C@@]2(c3cc(C#CC4=CCCCC4)ccc31)[C@H](c1ccccc1OCCO)N1[C@H](c3ccccc3)[C@H](c3ccccc3)OC(=O)[C@H]1[C@@H]2C(=O)N1CCN(c2ncccn2)CC1,0.326,-0.17 (inactive),0.212,-0.154,0.214,0.634,0.297,1.06,0.374,1.06
CCOC(=O)C[C@H]1[C@H](OC(=O)c2ccccc2-c2ccccc2)[C@@H](NC(=O)c2ccc3ccccc3c2)c2cc(OCCCO)ccc2N1C(=O)c1ccccc1,0.5,-0.0287 (inactive),0.138,-0.206,0.355,0.462,-0.0843,0.735,0.578,0.215
COCC(=C=CC[C@H](O)c1ccc(OCCO)cc1)CCO,-0.173,-0.321 (inactive),-0.0298,0.0312,0.736,0.368,0.342,0.763,0.262,-0.155

SMILES,composite z-score (Albumin (Bos taurus)),composite Z-score [1],composite z-score [2],composite z-score [3],composite z-score [4],composite z-score [5],composite z-score [6],composite z-score (Sam68 (KHDRBS1)),composite z-score [7],composite z-score [8]
COc1ccc(C#Cc2ccc3c(c2)[C@]2(C(=O)N3)[C@H](c3ccc(O)cc3)N3[C@H](c4ccccc4)[C@H](c4ccccc4)OC(=O)[C@H]3[C@@H]2C(=O)Nc2nc3ccccc3s2)cc1,0.67,0.276 (inactive),-0.014,0.117,0.61,2.47,0.98,1.29,0.428,1.08
COC(=O)C1=CC(CCCO)=CC(c2cccs2)N(Cc2cccc(OC(F)(F)F)c2)C=C1C(=O)OC (stereo not given),0.935,0.387 (inactive),0.208,0.224,0.834,1.93,0.718,1.3,-0.413,1.13
C=CCC(OC(C)=O)[C@@H]1[C@@H](N(Cc2ccc(-c3cccc(C(F)(F)F)c3)o2)C(=O)c2ccc(-c3ccccc3)cc2)c2cc(OCCCO)ccc2N1C(=O)Cc1ccc2ccccc2c1 (stereo not given in full),-0.124,-0.274 (inactive),-0.149,-0.11,-0.177,0.453,-0.039,-0.421,-0.353,-0.0333
CCOC(=O)C[C@H]1[C@H](OC(=O)c2cc3ccccc3oc2=O)[C@@H](NC(=O)c2ccc3ccccc3n2)c2cc(OCCCO)ccc2N1C(=O)Cc1ccc(OC)cc1,0.463,0.35 (inactive),0.127,-0.0878,0.356,0.219,-0.0863,1.22,0.368,1.05
COC(=O)[C@@]1(Cc2ccccc2)[C@H]2c3cc(C(=O)N(C)C)n(Cc4ccc(C)o4)c3C[C@H]2CN1C(=O)c1ccccc1,0.874,0.173 (inactive),1.25,0.618,0.753,1.93,0.673,1.12,-1.06,0.354
COc1ccccc1CN1C(=O)c2ccccc2[C@](Cc2ccccc2I)(C(=O)O)[C@@H]1c1ccc(CO)cc1,0.76,0.114 (inactive),0.0961,-0.0238,0.328,2,0.704,1.27,0.227,1.18
COCCOC(=O)N1C(=O)[C@@]2(c3cc(C#CCC(C(=O)OC)C(=O)OC)ccc31)[C@H](c1ccc(OCCO)cc1)N1[C@H](c3ccccc3)[C@H](c3ccccc3)OC(=O)[C@H]1[C@@H]2C(=O)N1CCc2cc(OC)c(OC)cc2C1,0.688,-0.388 (inactive),0.0351,-0.106,0.256,1.48,-0.0051,1.06,0.378,1.11
COc1cccc(C)c1NC(=O)O[C@H]1[C@H](OC(=O)Nc2ccc3c(c2)OCO3)[C@@H](OC(=O)Nc2ccc3c(c2)OCO3)[C@@H](OC)O[C@@H]1CO,0.48,0.525 (inactive),0.508,-0.0714,0.43,2.53,1.29,1.29,0.492,0.66
CCCCNC(=O)c1ccc(C#CC(C)(C)C)c(OC(C)=O)c1,0.691,0.0956 (inactive),0.0744,-0.181,0.728,-0.0302,-0.0555,1.02,0.641,0.744
CCOC(=O)C[C@H]1[C@H](OC(=O)Cc2ccc3c(c2)OCO3)[C@@H](NC(=O)C2CCCCC2)c2cc(OCCCO)ccc2N1C(=O)c1ccccc1,0.869,0.394 (inactive),-0.0647,-0.14,0.112,0.469,0.124,0.249,-0.311,0.833
CC(C)c1ccc(NN2C(C(O)c3ccc(C#N)cc3)C=CC3C(=O)N(c4ccccc4)C(=O)C32)cc1 (stereo not given),1.04,0.238 (inactive),0.33,-0.0296,0.358,2.84,0.982,1.3,0.0494,0.926
CCCC=C(CCC)[C@@H](NS(=O)(=O)c1ccc(C(F)(F)F)cc1)c1ccccc1,-0.127,0.404 (inactive),0.149,0.115,0.0051,1.34,-0.122,0.42,-0.732,0.277
[N-]=[N+]=Nc1ccccc1C[C@]1(C(=O)NCCN2CCOCC2)COC(c2ccc(OCCCO)cc2)=N1,0.18,-0.34 (inactive),-0.0745,0.0328,0.348,1.87,1.26,1.15,0.376,1.1
CCOC(=O)C1=CC[C@@H](c2ccccc2F)N(S(=O)(=O)c2ccc(C)cc2)[C@H]1c1ccccc1,0.437,-0.244 (inactive),0.103,0.0416,0.338,1.19,0.212,1.18,0.0943,0.83
COc1ccc(CCNC(=O)[C@@]2(c3ccc([N+](=O)[O-])cc3)CC(=O)N(C3CCCCC3)[C@@H]2c2ccc(CO)cc2)cc1,0.143,0.665 (inactive),0.245,0.0224,0.283,1.89,0.0344,1.16,-0.0865,0.952
C=CCNC(=O)[C@@H]1[C@H]2C(=O)O[C@H](c3ccccc3)[C@H](c3ccccc3)N2[C@H](c2ccccc2OCCO)[C@@]12C(=O)N(C(=O)OCCOC)c1ccc(C#CC3(O)CCCCCC3)cc12,0.351,0.0141 (inactive),0.11,-0.0708,0.354,2.15,0.618,1.29,0.755,1.07
